# Measurements taken from article PMC11006913.
# What was measured:
# Assay in all cases: PBM; 200 nM protein, PBS
# Conditions in all cases: dsDNA, one strand shown
# MSX2 [1] = target: MSX2 (Homo sapiens, UniProt P35548 130-214, R199I)
# MSX2 [2] = target: MSX2 (Homo sapiens, UniProt P35548 130-214)
# PROP1 [3] = target: PROP1 (Homo sapiens, UniProt O75360 56-141)
# PROP1 [4] = target: PROP1 (Homo sapiens, UniProt O75360 56-141, R99H)
# PROP1 [5] = target: PROP1 (Homo sapiens, UniProt O75360 56-141, F88S)
# Sequence of PROP1 (Homo sapiens, UniProt O75360 56-141, F88S) (O75360 56-141 F88S): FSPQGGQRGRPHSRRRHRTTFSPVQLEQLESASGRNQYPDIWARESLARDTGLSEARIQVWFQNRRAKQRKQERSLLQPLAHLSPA
# MSX2 [6] = target: MSX2 (Homo sapiens, UniProt P35548 130-214, F161Y)
# Sequence of MSX2 (Homo sapiens, UniProt P35548 130-214, F161Y) (P35548 130-214 F161Y): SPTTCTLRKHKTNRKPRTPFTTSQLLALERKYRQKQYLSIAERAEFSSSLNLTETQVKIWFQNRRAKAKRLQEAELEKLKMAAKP
# ALX1 [7] = target: ALX1 (Homo sapiens, UniProt Q15699 118-204, L144V)
# Sequence of ALX1 (Homo sapiens, UniProt Q15699 118-204, L144V) (Q15699 118-204 L144V): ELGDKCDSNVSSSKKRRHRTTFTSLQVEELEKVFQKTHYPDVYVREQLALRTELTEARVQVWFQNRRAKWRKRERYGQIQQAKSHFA
# ALX1 [8] = target: ALX1 (Homo sapiens, UniProt Q15699 118-204, L144R)
# Sequence of ALX1 (Homo sapiens, UniProt Q15699 118-204, L144R) (Q15699 118-204 L144R): as the sequence (Q15699 118-204 L144V) above, with V27R counted along it
# ALX1 [9] = target: ALX1 (Homo sapiens, UniProt Q15699 118-204)
# Sequence of ALX1 (Homo sapiens, UniProt Q15699 118-204) (Q15699 118-204): as the sequence (Q15699 118-204 L144V) above, with V27L counted along it
# ALX3 [10] = target: ALX3 (Homo sapiens, UniProt O95076 139-225, N203Q)
# Sequence of ALX3 (Homo sapiens, UniProt O95076 139-225, N203Q) (O95076 139-225 N203Q): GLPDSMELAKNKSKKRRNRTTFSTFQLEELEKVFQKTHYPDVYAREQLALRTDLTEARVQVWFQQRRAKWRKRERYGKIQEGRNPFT
# ALX3 [11] = target: ALX3 (Homo sapiens, UniProt O95076 139-225)
# Sequence of ALX3 (Homo sapiens, UniProt O95076 139-225) (O95076 139-225): as the sequence (O95076 139-225 N203Q) above, with Q65N counted along it
# HOXB9 [12] = target: HOXB9 (Homo sapiens, UniProt P17482 171-250, T197M)
# Sequence of HOXB9 (Homo sapiens, UniProt P17482 171-250, T197M) (P17482 171-250 T197M): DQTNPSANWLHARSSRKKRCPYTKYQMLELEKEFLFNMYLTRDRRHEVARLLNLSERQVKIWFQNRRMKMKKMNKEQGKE
# HOXC9 [13] = target: HOXC9 (Homo sapiens, UniProt P31274 178-260, K195R)
# Sequence of HOXC9 (Homo sapiens, UniProt P31274 178-260, K195R) (P31274 178-260 K195R): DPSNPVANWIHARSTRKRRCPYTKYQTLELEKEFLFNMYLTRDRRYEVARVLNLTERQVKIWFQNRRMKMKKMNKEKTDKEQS
# HOXB9 [14] = target: HOXB9 (Homo sapiens, UniProt P17482 171-250)
# Sequence of HOXB9 (Homo sapiens, UniProt P17482 171-250) (P17482 171-250): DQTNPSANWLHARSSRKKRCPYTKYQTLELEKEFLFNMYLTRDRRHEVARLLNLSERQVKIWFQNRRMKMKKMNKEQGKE
# HOXC9 [15] = target: HOXC9 (Homo sapiens, UniProt P31274 178-260)
# Sequence of HOXC9 (Homo sapiens, UniProt P31274 178-260) (P31274 178-260): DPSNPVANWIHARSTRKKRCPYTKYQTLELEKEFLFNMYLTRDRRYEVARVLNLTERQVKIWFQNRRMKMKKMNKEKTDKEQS
# HOXC9 [16] = target: HOXC9 (Homo sapiens, UniProt P31274 178-260, R193K)
# Sequence of HOXC9 (Homo sapiens, UniProt P31274 178-260, R193K) (P31274 178-260 R193K): as the sequence (P31274 178-260) above, with R16K counted along it
# HOXC10 [17] = target: HOXC10 (Homo sapiens, UniProt Q9NYD6 254-340, K271E)
# Sequence of HOXC10 (Homo sapiens, UniProt Q9NYD6 254-340, K271E) (Q9NYD6 254-340 K271E): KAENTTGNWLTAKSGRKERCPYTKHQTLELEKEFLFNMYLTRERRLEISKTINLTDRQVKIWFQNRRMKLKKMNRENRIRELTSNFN
# HOXB9 [18] = target: HOXB9 (Homo sapiens, UniProt P17482 171-250, R186Q)
# Sequence of HOXB9 (Homo sapiens, UniProt P17482 171-250, R186Q) (P17482 171-250 R186Q): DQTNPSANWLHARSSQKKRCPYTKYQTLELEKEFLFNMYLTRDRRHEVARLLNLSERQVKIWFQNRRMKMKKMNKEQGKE
# HOXC9 [19] = target: HOXC9 (Homo sapiens, UniProt P31274 178-260, R222W)
# Sequence of HOXC9 (Homo sapiens, UniProt P31274 178-260, R222W) (P31274 178-260 R222W): as the sequence (P31274 178-260) above, with R45W counted along it
# HOXC10 [20] = target: HOXC10 (Homo sapiens, UniProt Q9NYD6 254-340)
# Sequence of HOXC10 (Homo sapiens, UniProt Q9NYD6 254-340) (Q9NYD6 254-340): as the sequence (Q9NYD6 254-340 K271E) above, with E18K counted along it
# HOXB6 [21] = target: HOXB6 (Homo sapiens, UniProt P17509 132-218, K202E)
# Sequence of HOXB6 (Homo sapiens, UniProt P17509 132-218, K202E) (P17509 132-218 K202E): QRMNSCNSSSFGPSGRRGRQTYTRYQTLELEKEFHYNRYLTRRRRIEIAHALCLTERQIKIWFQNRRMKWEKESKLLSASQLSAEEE
# HOXB6 [22] = target: HOXB6 (Homo sapiens, UniProt P17509 132-218)
# Sequence of HOXB6 (Homo sapiens, UniProt P17509 132-218) (P17509 132-218): as the sequence (P17509 132-218 K202E) above, with E71K counted along it
# ALX4 [23] = target: ALX4 (Homo sapiens, UniProt Q9H161 200-286)
# Sequence of ALX4 (Homo sapiens, UniProt Q9H161 200-286) (Q9H161 200-286): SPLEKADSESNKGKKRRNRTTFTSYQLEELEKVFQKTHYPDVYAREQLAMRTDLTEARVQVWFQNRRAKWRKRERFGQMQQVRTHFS
# ALX4 [24] = target: ALX4 (Homo sapiens, UniProt Q9H161 200-286, Q225E)
# Sequence of ALX4 (Homo sapiens, UniProt Q9H161 200-286, Q225E) (Q9H161 200-286 Q225E): as the sequence (Q9H161 200-286) above, with Q26E counted along it
# HOXA7 [25] = target: HOXA7 (Homo sapiens, UniProt P31268 116-202)
# Sequence of HOXA7 (Homo sapiens, UniProt P31268 116-202) (P31268 116-202): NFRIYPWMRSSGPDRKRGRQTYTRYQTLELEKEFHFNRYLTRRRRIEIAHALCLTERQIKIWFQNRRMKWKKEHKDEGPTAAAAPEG
# HOXA7 [26] = target: HOXA7 (Homo sapiens, UniProt P31268 116-202, W177C)
# Sequence of HOXA7 (Homo sapiens, UniProt P31268 116-202, W177C) (P31268 116-202 W177C): as the sequence (P31268 116-202) above, with W62C counted along it
# Sequence of MSX2 (Homo sapiens, UniProt P35548 130-214) (P35548 130-214): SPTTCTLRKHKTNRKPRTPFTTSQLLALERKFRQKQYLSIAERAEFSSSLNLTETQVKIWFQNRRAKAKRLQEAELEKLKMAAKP
# Sequence of MSX2 (Homo sapiens, UniProt P35548 130-214, R199I) (P35548 130-214 R199I): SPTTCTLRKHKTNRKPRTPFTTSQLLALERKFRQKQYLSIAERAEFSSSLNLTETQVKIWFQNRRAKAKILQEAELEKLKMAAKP
# Sequence of PROP1 (Homo sapiens, UniProt O75360 56-141) (O75360 56-141): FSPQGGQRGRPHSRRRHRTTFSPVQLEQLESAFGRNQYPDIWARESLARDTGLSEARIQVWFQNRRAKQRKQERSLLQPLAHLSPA
# Sequence of PROP1 (Homo sapiens, UniProt O75360 56-141, R99H) (O75360 56-141 R99H): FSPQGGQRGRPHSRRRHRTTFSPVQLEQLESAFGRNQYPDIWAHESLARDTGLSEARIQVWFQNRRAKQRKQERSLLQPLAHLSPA
sequence,measurement,setting,value
CCGCCTGC,binding signal,MSX2 [1],"9.41 upbm affinity estimate (log intensity, higher = more binding, comparable within an allelic series)"
same,binding signal,MSX2 [2],"9.55 upbm affinity estimate (log intensity, higher = more binding, comparable within an allelic series)"
same,binding signal,PROP1 [3],"6.72 upbm affinity estimate (log intensity, higher = more binding, comparable within an allelic series)"
same,binding signal,PROP1 [4],"6.65 upbm affinity estimate (log intensity, higher = more binding, comparable within an allelic series)"
same,binding signal,PROP1 [5],"6.62 upbm affinity estimate (log intensity, higher = more binding, comparable within an allelic series)"
same,binding signal,MSX2 [6],"9.55 upbm affinity estimate (log intensity, higher = more binding, comparable within an allelic series)"
CTATTAAA,binding signal,ALX1 [7],"9.79 upbm affinity estimate (log intensity, higher = more binding, comparable within an allelic series)"
same,binding signal,ALX1 [8],"9.81 upbm affinity estimate (log intensity, higher = more binding, comparable within an allelic series)"
same,binding signal,ALX1 [9],"10.3 upbm affinity estimate (log intensity, higher = more binding, comparable within an allelic series)"
CCATAAAA,binding signal,ALX3 [10],"8.22 upbm affinity estimate (log intensity, higher = more binding, comparable within an allelic series)"
same,binding signal,ALX3 [11],"8.99 upbm affinity estimate (log intensity, higher = more binding, comparable within an allelic series)"
ACATAAAA,binding signal,MSX2 [2],"11.3 upbm affinity estimate (log intensity, higher = more binding, comparable within an allelic series)"
same,binding signal,MSX2 [6],"11.1 upbm affinity estimate (log intensity, higher = more binding, comparable within an allelic series)"
ACATTAAA,binding signal,HOXB9 [12],"9.92 upbm affinity estimate (log intensity, higher = more binding, comparable within an allelic series)"
same,binding signal,HOXC9 [13],"12.6 upbm affinity estimate (log intensity, higher = more binding, comparable within an allelic series)"
same,binding signal,HOXB9 [14],"12 upbm affinity estimate (log intensity, higher = more binding, comparable within an allelic series)"
same,binding signal,HOXC9 [15],"12.6 upbm affinity estimate (log intensity, higher = more binding, comparable within an allelic series)"
same,binding signal,HOXC9 [16],"12.6 upbm affinity estimate (log intensity, higher = more binding, comparable within an allelic series)"
same,binding signal,HOXC10 [17],"11.8 upbm affinity estimate (log intensity, higher = more binding, comparable within an allelic series)"
same,binding signal,HOXB9 [18],"11.7 upbm affinity estimate (log intensity, higher = more binding, comparable within an allelic series)"
same,binding signal,HOXC9 [19],"11 upbm affinity estimate (log intensity, higher = more binding, comparable within an allelic series)"
CGTGAAGC,binding signal,HOXB9 [12],"8.57 upbm affinity estimate (log intensity, higher = more binding, comparable within an allelic series)"
same,binding signal,HOXC10 [20],"10 upbm affinity estimate (log intensity, higher = more binding, comparable within an allelic series)"
same,binding signal,HOXB6 [21],"9.08 upbm affinity estimate (log intensity, higher = more binding, comparable within an allelic series)"
same,binding signal,HOXB9 [14],"8.56 upbm affinity estimate (log intensity, higher = more binding, comparable within an allelic series)"
same,binding signal,MSX2 [1],"9.57 upbm affinity estimate (log intensity, higher = more binding, comparable within an allelic series)"
same,binding signal,HOXC10 [17],"10 upbm affinity estimate (log intensity, higher = more binding, comparable within an allelic series)"
same,binding signal,MSX2 [2],"9.35 upbm affinity estimate (log intensity, higher = more binding, comparable within an allelic series)"
same,binding signal,HOXB9 [18],"8.45 upbm affinity estimate (log intensity, higher = more binding, comparable within an allelic series)"
same,binding signal,MSX2 [6],"9.38 upbm affinity estimate (log intensity, higher = more binding, comparable within an allelic series)"
same,binding signal,HOXB6 [22],"8.9 upbm affinity estimate (log intensity, higher = more binding, comparable within an allelic series)"
AGTCGTTA,binding signal,HOXB9 [12],"10 upbm affinity estimate (log intensity, higher = more binding, comparable within an allelic series)"
same,binding signal,HOXC10 [20],"12.2 upbm affinity estimate (log intensity, higher = more binding, comparable within an allelic series)"
same,binding signal,HOXC10 [17],"12.1 upbm affinity estimate (log intensity, higher = more binding, comparable within an allelic series)"
GGAGCCAC,binding signal,HOXB9 [12],"8.39 upbm affinity estimate (log intensity, higher = more binding, comparable within an allelic series)"
same,binding signal,ALX4 [23],"8.24 upbm affinity estimate (log intensity, higher = more binding, comparable within an allelic series)"
same,binding signal,ALX4 [24],"8.19 upbm affinity estimate (log intensity, higher = more binding, comparable within an allelic series)"
same,binding signal,HOXB9 [14],"8.65 upbm affinity estimate (log intensity, higher = more binding, comparable within an allelic series)"
same,binding signal,HOXB9 [18],"8.65 upbm affinity estimate (log intensity, higher = more binding, comparable within an allelic series)"
GCCTTCCC,binding signal,HOXB9 [12],"8.39 upbm affinity estimate (log intensity, higher = more binding, comparable within an allelic series)"
same,binding signal,HOXC9 [13],"9.49 upbm affinity estimate (log intensity, higher = more binding, comparable within an allelic series)"
same,binding signal,HOXB9 [14],"8.31 upbm affinity estimate (log intensity, higher = more binding, comparable within an allelic series)"
same,binding signal,HOXC9 [15],"9.55 upbm affinity estimate (log intensity, higher = more binding, comparable within an allelic series)"
same,binding signal,HOXC9 [16],"9.63 upbm affinity estimate (log intensity, higher = more binding, comparable within an allelic series)"
same,binding signal,PROP1 [3],"6.64 upbm affinity estimate (log intensity, higher = more binding, comparable within an allelic series)"
same,binding signal,PROP1 [4],"6.59 upbm affinity estimate (log intensity, higher = more binding, comparable within an allelic series)"
same,binding signal,HOXB9 [18],"8.38 upbm affinity estimate (log intensity, higher = more binding, comparable within an allelic series)"
same,binding signal,HOXC9 [19],"9.61 upbm affinity estimate (log intensity, higher = more binding, comparable within an allelic series)"
same,binding signal,PROP1 [5],"6.59 upbm affinity estimate (log intensity, higher = more binding, comparable within an allelic series)"
CTAGGCTC,binding signal,HOXB9 [12],"8.49 upbm affinity estimate (log intensity, higher = more binding, comparable within an allelic series)"
same,binding signal,HOXA7 [25],"8.33 upbm affinity estimate (log intensity, higher = more binding, comparable within an allelic series)"
same,binding signal,HOXB9 [14],"8.52 upbm affinity estimate (log intensity, higher = more binding, comparable within an allelic series)"
same,binding signal,HOXB9 [18],"8.53 upbm affinity estimate (log intensity, higher = more binding, comparable within an allelic series)"
same,binding signal,HOXA7 [26],"8.41 upbm affinity estimate (log intensity, higher = more binding, comparable within an allelic series)"
GGTCCCGA,binding signal,HOXB9 [12],"8.6 upbm affinity estimate (log intensity, higher = more binding, comparable within an allelic series)"
same,binding signal,HOXC9 [13],"9.69 upbm affinity estimate (log intensity, higher = more binding, comparable within an allelic series)"
same,binding signal,HOXB9 [14],"8.47 upbm affinity estimate (log intensity, higher = more binding, comparable within an allelic series)"
same,binding signal,HOXC9 [15],"9.62 upbm affinity estimate (log intensity, higher = more binding, comparable within an allelic series)"
same,binding signal,HOXC9 [16],"9.59 upbm affinity estimate (log intensity, higher = more binding, comparable within an allelic series)"
same,binding signal,HOXB9 [18],"8.44 upbm affinity estimate (log intensity, higher = more binding, comparable within an allelic series)"
same,binding signal,HOXC9 [19],"9.74 upbm affinity estimate (log intensity, higher = more binding, comparable within an allelic series)"
